Source: PubChem BioAssay (National Center for Advancing Translational Sciences (NCATS))
Compounds with a hit are over-represented: about 1.2% of the library has one in this group of screens.
uPA generation: cell surface uPA generation inhibition | cell surface uPA generation assay, qHTS | Potency, µM (top dose mostly 38.3 µM), actives largely listed as inhibitors | 0.31% of 330,000 active; active means well fitted inhibition curve with a large enough effect; inconclusive means small, poorly fitted or top-dose-only effect; inactive means no such curve, though single readings can be large or run the other way; tested in mouse RAW 264.7 cells; further: nearly all actives have a fitted effect of over 55% in size
Mm-Cpn inhibitor: M. maripaludis TRiC chaperonin inhibition; purified Mm-Cpn ATPase, ADP Transcreener TR-FRET; Potency, µM (highest dose often 76.9 µM), actives largely listed as inhibitors; 0.031% of 330,000 active; AID 504842; active means well fitted inhibition curve with a large enough effect; inconclusive means small, poorly fitted or top-dose-only effect; further: nearly all actives have a fitted effect of over 80% in size
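Purified archaeal Mm-CPN (25nM final) preincubated 10 min at 37degC with compound, then 10uM ATP for 30 min at 37degC; ADP measured by HTRF Transcreener TR-FRET; buffer 30 mM TRIS pH 7.4, 100mM KCl, 5mM MgCl2, 1mM DTT.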
gsp ag: gsp mutant agonism. AID 624287. gsp mutant cells, cAMP HTRF, 30 min. Potency, µM (highest dose often 76.9 µM), most hits filed as activators. 0.13% of 340,000 active; active means well fitted activation curve with a large enough effect; inconclusive means small, poorly fitted or top-dose-only effect, or another doubt; inactive means no such curve, though single readings can be large or run the other way; cell line not stated here;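 further: phosphodiesterase inhibitor Ro 20-1724 added with compounds to block cAMP breakdown; nearly all actives have a fitted effect of over 60% in size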
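Cells in DMEM/10% FBS with G418 were pretreated with compounds in DMSO plus […] (300 uM stock) for 30 min at 37C. cAMP was measured by HTRF (cAMP-d2 plus anti-cAMP antibody-K) after 30 min at room temperature.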
gsp antagonist: antagonizes gsp, the McCune-Albright syndrome mutation; Potency, µM (doses to about 76.9 µM), usual class: inhibitors; 0.4% of 340,000 active; gsp-mutant cells, cAMP HTRF, 30 min; calls by dose curve; cell line not stated here;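 further: intracellular cAMP measured with PDE inhibitor Ro 20-1724 present during compound exposure; nearly all actives have a fitted effect of over 65% in size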
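G418-selected cells were plated in DMEM/10% FBS for 16-24 h at 37C, then treated with compounds plus the PDE inhibitor […] (300 uM solution added) for 30 min at 37C. Intracellular cAMP was measured by HTRF after 30 min lysis at room temperature.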
CCT modulator: modulators of cytosolic chaperonin (CCT/TRiC) activity; activity change, % (test concentration not listed), hits read low; 0.3% of 360,000 active; purified chaperonin ATPase assay, HTRF ADP detection, 30 min; in the data active means activity change below about -30%
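TRiC at 40 or 20 nM final (batch-dependent) in 30 mM Tris pH 7.4, 100 mM KCl, 5 mM MgCl2, 1 mM DTT, with compound at single 76 uM and 10 uM ATP, 30 min at 37 deg C. ADP detected by HTRF Transcreener, 665/615 ratio.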
TSHR antag: blocks TSH signaling through the human TSH receptor; P16473; TSHR-expressing cells, TSH-stimulated cAMP HTRF, 2 h; stronger effect = lower value; activity change, negative = inhibition, % at 11.5 µM; 0.2% of 330,000 active; AID 504810;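 active means activity change below a set negative limit, meaning inhibition stronger than a set level, cut at about -70% in these data; inconclusive means activity change between two set negative limits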
Target sequence (P16473 whole entry, looked up): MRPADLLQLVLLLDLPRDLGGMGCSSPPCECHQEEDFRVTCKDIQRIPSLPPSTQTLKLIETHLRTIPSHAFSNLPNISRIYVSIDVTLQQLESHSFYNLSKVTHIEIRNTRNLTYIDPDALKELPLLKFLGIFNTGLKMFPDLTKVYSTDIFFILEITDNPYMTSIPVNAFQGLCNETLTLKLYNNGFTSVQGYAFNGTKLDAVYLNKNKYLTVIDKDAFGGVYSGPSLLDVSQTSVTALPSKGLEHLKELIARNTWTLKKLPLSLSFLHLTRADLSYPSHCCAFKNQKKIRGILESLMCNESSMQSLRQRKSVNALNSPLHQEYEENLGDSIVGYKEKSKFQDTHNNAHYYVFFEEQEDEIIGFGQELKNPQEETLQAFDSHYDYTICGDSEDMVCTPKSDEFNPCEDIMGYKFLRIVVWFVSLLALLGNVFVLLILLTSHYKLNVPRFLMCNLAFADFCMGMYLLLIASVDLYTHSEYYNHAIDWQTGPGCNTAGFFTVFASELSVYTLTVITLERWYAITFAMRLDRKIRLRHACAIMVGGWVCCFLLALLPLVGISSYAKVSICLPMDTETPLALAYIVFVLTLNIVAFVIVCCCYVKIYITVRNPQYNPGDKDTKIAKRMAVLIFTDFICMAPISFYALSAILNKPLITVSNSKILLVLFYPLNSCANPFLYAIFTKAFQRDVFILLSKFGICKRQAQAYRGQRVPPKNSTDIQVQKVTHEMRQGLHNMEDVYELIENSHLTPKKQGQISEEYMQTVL
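Read-out is FRET at 665 nm (cryptate excitation 337 nm) from a cryptate-tagged anti-cAMP antibody, competed by cell cAMP against cAMP-d2. Compounds are tested on freshly harvested TSHR cells challenged with 4nM TSH (EC80) for 2 hours at 37 deg C.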
A number is an active result; – = inactive; ? = inconclusive; · = no result shown; [ ] = dose if it differs, or a comment.

SMILES	uPA generation	Mm-Cpn inhibitor	gsp ag	gsp antagonist	CCT modulator	TSHR antag
CC1CCc2c(sc(NC(=O)C3=COCCO3)c2C(N)=O)C1 (centres undefined)	7.9µM	–	–	–	–	·
C/C(=N\N1C(=O)c2ccccc2NC1c1ccco1)c1ccccc1O (centres undefined)	7.9µM	–	–	–	–	–
Nc1cc(=O)[nH]c(SCc2ccc(Cl)cc2)n1	–	–	–	–	–	–
Cc1ccc2c(c1)c1c3n2CC(=C2C(=O)OC(C)(C)OC2=O)NC3CCC1 (centres undefined)	–	–	–	–	–	–
Cc1ccc2c(c1)COc1c3ccc(C(=O)N4CCOCC4)cc3nn1-2	?	–	·	–	–	–
Cc1ccc(C(=O)OC2OC(=O)C(Cl)=C2N2CCOCC2)cc1 (centres undefined)	–	–	–[15.4 µM]	–	-49.6	–
CC(OC(=O)CCN=C1NS(=O)(=O)c2ccccc21)C(=O)Nc1ccc(N(C)C)cc1 (centres undefined)	–	–	–	7.1µM	–	–
Cc1nc2ccccc2c2oc(C(=O)NCC3COc4ccccc4O3)cc12 (centres undefined)	?	–	?	40µM	–	–
Cc1ccc(-n2c3nc(=O)[nH]c(=O)c-3cc3c(C)nn(-c4ccccc4)c32)c(C)c1	–	?	–[15.4 µM]	50µM	–	–
COc1ccc(C(=O)OCC(=O)Nc2sccc2C(N)=O)cc1OC	–	?	?	–	–	–
CS(=O)c1nc(-c2ccc(Br)cc2)cc(-c2ccccc2)c1C#N (centres undefined)	?	–	–	–	–	-73
O=C(N/N=C/c1cc(O)ccc1Br)c1cccnc1	10µM	–	–	–	–	–
CCOc1ccc(/C=N/NC(=O)Cc2ccccc2)cc1CN1CC2CC(C1)c1cccc(=O)n1C2 (centres undefined)	–	–	·	35.5µM	–	–
O=C(Nc1ccccc1)C1=C(c2ccccc2)S(=O)(=O)CCS1(=O)=O	–	–	–	?	-55.0	?
Cc1ccc2c(c1)COc1c3ccc(C(=O)NCCO)cc3nn1-2	?	–	·	–	–	–
CCn1c(C)nc2cc(C(=O)OC(C(F)(F)C(F)F)C(F)(F)C(F)F)ccc21	–	–	–	22µM	–	–
CCOC(=O)N1CCN(C(=O)c2cccc(F)c2)CC1	–	–	–	–	–	–
CCC(=O)N1CCc2cc(S(=O)(=O)CCC(=O)NCc3ccc(C)cc3)ccc21	–	–	–	–	–	–
COc1ccc(C(=O)N(C)Cc2cnn(Cc3ccccc3)c2)cc1S(=O)(=O)N1CCOCC1	2µM	–	–	–	–	–
Cc1ccc2c(c1)nnn2C1CCN(S(=O)(=O)c2cccc(S(=O)(=O)N(C)C)c2)CC1	–	–	–	25µM	–	–
Cc1ccc(OCCCCNC(C)(C)C)c([N+](=O)[O-])c1	–	–	–	–	–	–
O=C(c1ccc2c(=O)n(C3CCCC3)c(=S)[nH]c2c1)N1CCCCCC1	–	–	–[15.4 µM]	32µM	–	–
CC(=O)NS(=O)(=O)c1ccc(N=c2ssc3c2-c2cc(C)c(C)cc2NC3(C)C)cc1	–	–	–[15.4 µM]	14µM	–	–
Cc1ccc(N2C(=O)CC(Sc3nc(C)cc(C)n3)C2=O)cc1 (centres undefined)	5µM	–	–	–	–	–
CN1C(=O)CSc2ccc(NC(=O)NCc3ccc(F)cc3)cc21	–	–	–	–	–	–
SMILES	uPA generation	Mm-Cpn inhibitor	gsp ag	gsp antagonist	CCT modulator	TSHR antag
CN(CC(=O)Nc1ccc(OC(F)(F)F)cc1)C1CCCCC1	–	–	?	–	–	–
CCN(CC)S(=O)(=O)c1ccc2c(c1)nc(SCn1nnc3ccccc3c1=O)n2CC	–	–	35.5µM	–	–	–
Cc1ccc2nc(SCC(=O)Nc3ccccc3N3CCOCC3)c(C#N)cc2c1	–	–	22µM	–	–	–
COc1ccc(C(=O)C[n+]2ccc3c(c2)nc(-c2ccccc2)n3C)cc1	–	–	?	–	-36	–
CCn1c(C)nnc1SCC(=O)Nc1ccc(OC)cc1	·	·	–	·	–	·
Cc1ccc2c(c1)COc1c3ccc(C(=O)NC(C)C)cc3nn1-2	7.1µM	–	·	–	–	–
CCCN(CCC)C(=O)CSc1nc2c(sc(=S)n2-c2ccc(OCC)cc2)c(=O)[nH]1	·	–	–[15.4 µM]	14µM	–	–
CCN(C(=O)CSc1nncs1)c1c(N)n(Cc2ccccc2)c(=O)[nH]c1=O	–	–	?	–	–	–
Cc1noc2ncnc(N3CCN(c4cccc(Cl)c4)CC3)c12	?	–	–	35µM	–	–
Cc1c(C(=O)N(C)C)sc(NC(=O)c2cc([N+](=O)[O-])cc([N+](=O)[O-])c2)c1C#N	–	–	–	40µM	–	–
O=C(O)CSc1cc(NS(=O)(=O)c2ccc(Cl)cc2)c2ccccc2c1O	–	–	–	–	–	–
COc1ccc2[nH]c(C(=O)Nc3ccc(F)cc3Br)cc2c1	–	?	–[15.4 µM]	–	-50	–
O=C(CCCN1C(=O)c2cccc3cccc(c23)C1=O)OCC(=O)N1CCCCC1	·	·	–	·	–	·
COC(=O)c1sc(NC(=O)c2c(OC)cccc2OC)c(C#N)c1C	–	?	28µM	–	–	–
Cc1ncc(CO)c2c1Oc1nc(-c3ccccc3F)nc(SCC(=O)N(C)c3ccccc3)c1C2	–	–	–	40µM	–	–
C=CCOC(=O)C1=C(C)OC(N)=C(C#N)C1c1ccc(OC)c(CSc2ccccn2)c1 (centres undefined)	–	–	?	–	-85	–
CCCCSc1nnc(CCCCCNC(=O)OC(C)(C)C)o1	–	–	–	35µM	–	–
CC1NC(C)c2c(ccc3ccccc23)O1 (centres undefined)	–	·	–	–	–	·
Cc1ccc(C)c(Nc2ncnc(N)c2[N+](=O)[O-])c1	–	–	–	–	-41	–
CC1CCc2c(sc(NC(=O)c3ccco3)c2C(=O)O)C1 (centres undefined)	–	–	–[15.4 µM]	–	–	?
O=C(Nc1ccon1)c1ccc(OC2CCCC2)cc1	10µM	–	?	–	–	–
Cn1c(SCc2ccccc2)nnc1-c1ccc2c(c1)OCO2	–	–	–	–	–	–
COc1ccc(OC)c(CCNC(=O)Cc2ccc(NC(=O)C3=C(C)OCCS3)cc2)c1	·	·	–	·	–	·
CC1CCN(C(=O)c2cc3ccccc3o2)CC1	–	–	–	–	-35.9	–
CCC(=O)N1CCc2cc(S(=O)(=O)CCC(=O)NCc3cccc(OC)c3)ccc21	–	–	–	–	-66	–
Cc1ccc(C(=O)NC(C(=O)Nc2ccccc2)c2ccccc2)cc1 (centres undefined)	–	–	–	–	–	–
Cc1ccc2nc(-c3ccccc3)cn2c1	–	–	–	–	–	–
COc1ccc(CNC(=O)CSc2nnc(C3CC3)n2C2CC2)cc1	–	–	–	–	–	–
CN(Cc1ccccc1Cl)C(=O)c1cc2ccccc2o1	–	–	–	–	–	-102
